biological target: T1, Aspartate--tRNA(Asp/Asn) ligase (Mycobacterium tuberculosis (strain ATCC 25618 / H37Rv)) (UniProt P9WFW3); experiment: Assay for Asp RNA synthetase-1 from Mycobacterium tuberculosis; format: functional; parameters: scale not given: in the data most compounds retested in dose-response had high values; details: 30 µM
T1 sequence (whole entry): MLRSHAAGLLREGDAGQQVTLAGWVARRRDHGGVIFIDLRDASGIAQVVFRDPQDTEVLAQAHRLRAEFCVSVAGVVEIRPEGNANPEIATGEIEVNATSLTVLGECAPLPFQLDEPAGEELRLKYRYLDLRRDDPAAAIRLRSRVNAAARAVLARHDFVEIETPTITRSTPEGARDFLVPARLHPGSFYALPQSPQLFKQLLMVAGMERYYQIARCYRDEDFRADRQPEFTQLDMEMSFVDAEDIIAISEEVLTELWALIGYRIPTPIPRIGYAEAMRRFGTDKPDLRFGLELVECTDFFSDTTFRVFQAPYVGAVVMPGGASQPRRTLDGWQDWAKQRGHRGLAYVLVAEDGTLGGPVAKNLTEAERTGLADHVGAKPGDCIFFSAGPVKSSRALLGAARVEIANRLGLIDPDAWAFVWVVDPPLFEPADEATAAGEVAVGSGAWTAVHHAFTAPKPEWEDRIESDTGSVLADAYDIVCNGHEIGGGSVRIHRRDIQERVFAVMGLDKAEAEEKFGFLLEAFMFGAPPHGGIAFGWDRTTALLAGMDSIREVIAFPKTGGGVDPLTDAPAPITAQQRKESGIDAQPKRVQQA

First: COc1cc(C(=O)N(CCC#N)Cc2ccccn2)cc(OC)c1C
Second: CCC(CO)N(Cc1ccccn1)C(=O)c1ccc2c(c1)CCO2 (stereo not given)
The Percent Effect of the first is higher: -3.83% for the first, -5.37% for the second.

First: CCC(O)CNC(=O)C1(N(C)Cc2ccccc2)Cc2ccccc2C1 (stereo not given)
Second: N#Cc1cccc(CS(=O)(=O)NCCC(O)c2ccccc2)c1 (stereo not given)
The Percent Effect of the first is higher: 2.72% for the first, -1.46% for the second.

Going from `CCn1nc(C)c(CNC(=O)c2cn(CCC3CCCCN3)nn2)c1C` (stereo not given) to `CCn1nc(C)c(CNC(=O)c2cn(CC3CCCO3)nn2)c1C` (stereo not given), the Percent Effect falls from 0.0575% to -4.13%.

First: CC(C)(C)OC(=O)NC(C)(C)c1noc(CN2CCCCC2)n1
Second: Cn1ccnc1SCc1nc(C(C)(C)NC(=O)OC(C)(C)C)no1
The Percent Effect of the first is lower: -0.448% for the first, -0.333% for the second.

First: CS(=O)(=O)NCCC(=O)NC1CCc2nccn2C1 (stereo not given)
Second: CCCS(=O)(=O)N1CCC(NC(=O)c2cc(C)c(CC)s2)CC1
The Percent Effect of the first is higher: 3.25% for the first, -2.13% for the second.

Compared with `CCCC(NC(=O)c1cc(C)n(C2CC2)c1C)c1nnn[nH]1` (stereo not given), `CCCC(NC(=O)c1cc(C)ccc1C)c1nnn[nH]1` (stereo not given) is lower in Percent Effect: -0.908% for the first, -2.52% for the second.

First: O=S(=O)(Cc1ccccc1F)NCCN1CCOCC1
Second: Cc1ccccc1CS(=O)(=O)NCCCN1CCCCC1
The Percent Effect of the first is lower: -2.93% for the first, -2.17% for the second.

Compared with `O=C(COc1cccc(Br)c1)N1CCN(c2nccs2)CC1`, `COc1cccc(S(=O)(=O)CCN2CCCN(C(C)=O)CC2)c1` is lower in Percent Effect: 1.41% for the first, -1.55% for the second.

Going from `NC(=O)C1CCCN1Cc1cccc(NC(=O)c2ccsc2)c1` (stereo not given) to `Cc1cccnc1NC(=O)C1CCCN1Cc1ccccc1` (stereo not given), the Percent Effect falls from 2.98% to -1.55%.

Compared with `CC(C)c1nccn1CCCNC(=O)c1ccc(-c2cncnc2)nc1`, `CN(C)CCCNC(=O)c1cc(Br)c2c(c1)OCCO2` is higher in Percent Effect: -1.78% for the first, 0.724% for the second.

Going from `CN(CCNC(=O)N1CCN(Cc2ccon2)CC1)C1CCCC1` to `O=C(C1CC(=O)N(C2CCCC2)C1)N1CCN(CCn2cccc2)CC1` (stereo not given), the Percent Effect rises from -5.04% to -2.4%.

Compared with `CSC(C)(C)CNC(=O)NC1CCN(C)CC1`, `CN(CCO)Cc1nnc(C2CCN(C3CCCCC3)CC2)n1C` is higher in Percent Effect: -4.75% for the first, 4.1% for the second.

First: Cc1cc(F)ccc1OC1(C(=O)O)CCN(Cc2cccnc2N)CC1
Second: CN1C(=O)CC(C(=O)O)C12CCN(Cc1ccc(F)cc1Cl)CC2 (stereo not given)
The Percent Effect of the first is lower: -3.76% for the first, -1.07% for the second.

Going from `Cn1c(C(=O)N2CCC(C(=O)N3CCCC3)CC2)c(Cl)c2ccccc21` to `CCC(=O)N1CC[C@@H](c2ccc3ccccc3c2)[C@H](O)C1`, the Percent Effect rises from -5.07% to 2.26%.

First: COc1cccc(S(=O)(=O)CCN2CCC3(CC2)OCCO3)c1
Second: COc1cccc(CN(C)C(=O)CN2CCN(CCO)CC2)c1
The Percent Effect of the first is higher: -0.724% for the first, -0.747% for the second.

First: O=C(O)C(c1ccc2c(c1)OCCO2)N1CCCCCC1 (stereo not given)
Second: CN(C)c1ccc(CCNC(=O)C2CCC(=O)N(C3CCCC3)C2)cc1 (stereo not given)
The Percent Effect of the first is higher: -3.23% for the first, -4.1% for the second.

First: Cc1cnn(Cc2cc(F)ccc2F)c1NC(=O)C1COCCO1 (stereo not given)
Second: COc1ccc(NC(=O)CCC2CCCN(Cc3ncon3)C2)c(C)c1 (stereo not given)
The Percent Effect of the first is lower: -0.287% for the first, 1.11% for the second.

Going from `CCN1CC2(CCN(CCOCCO)CC2)CC(c2ccccc2)C1=O` (stereo not given) to `Cc1nn(CCO)c(C)c1CNC1CCC(C)(C)c2ccccc21` (stereo not given), the Percent Effect rises from -2.77% to -0.793%.

Compared with `CCS(=O)(=O)N1CCC(c2nnc(CN3CCOCC3)n2C)CC1`, `CCOC(=O)C1CCCN(c2ccc(-c3nc(C)no3)cn2)C1` (stereo not given) is higher in Percent Effect: -1.39% for the first, -0.931% for the second.

Compared with `COc1cc(CNC(=O)NCCCF)cc(Br)c1OC`, `COc1nc(C)c(C(=O)N(C)Cc2nc(-c3ccccn3)no2)s1` is higher in Percent Effect: -0.885% for the first, 1.83% for the second.

Source: ChEMBL document CHEMBL3988442, “University of Dundee, Small-Polar-MMV Screening Library” (2021)
